The OligoGym collection

target: CNGB1; test: pooled miR-30 sensor sort-seq; sequence = guide strand; details: shRNA
Also: reference of the scale not given here.

Sequence	sensor-assay potency score (higher = more potent)
TAGGACATACATCAGGTTGGTC	0.2
TTGTCCGTAATGATGTCCCCGC	-0.775
TTTCTTCCGGAGTAACTTCTGA	-0.522
TCTTTCTCCTCTTCAATCCGGG	-0.237
TTGAACTTGCAGCAGAGCATGT	-0.734
TAGTAGGTCTGTCCGGCGGTGG	-0.909
TGCGGTAGTAGGTCTGTCCGGC	0.228
TTGGGTTCATCTGTGCACCCTG	0.488
TAAGCTGGAACCACCTCTGTAC	0.05

target: CNN2; test: as above; details: shRNA

Sequence	sensor-assay potency score (higher = more potent)
TTGCGTTTGGTCCACAGTCGTA	-1.13
TCATAGAGATGCCTTCTCGTGC	-0.57
TGTAGCTTGTTCATGAGTGTGC	0.544
AATACTTCCTGAAACTTGCGGG	0.259
TAGCACTCTCTCCACTGTCCTT	-0.91
TAAGATAGTTCCATCCTTCAGG	-0.219
TTGTCGGTTCCCAGCTTGGTAT	-1.75
TGGCTGGCACACTTGTTCGTGC	-1.46
TAGCTTGTTCATGAGTGTGCAT	-0.436
TTGATGAAGTTGGACAGGTTTT	-0.865
TCTGTTGGTCTGAAGGTCCTAG	0.303
TTTCTTTTGTGAATACTTCCTG	0.659
TTGACTGGCAGCACTGAACGGG	-0.107
TTCTTTTGTGAATACTTCCTGA	-0.256
TTGGGGTCATATATCTGCCGGC	-0.73
ATGAGTGTGCATAAGATAGTTC	-0.603
TGTCACACTTGTCGGTTCCCAG	-0.793
TAGAGATGCCTTCTCGTGCCGT	-0.0875
TTGGACAGGAGCCGGTTCTTGA	-0.733
TTGGACAGGTTTTCTAGCTGGT	0.325
TCATATTTGGACAGGAGCCGGT	-0.85
TTGGTATCATAGATGTGCCGCC	-0.285
TATTTCACATTATCTCACGGAG	-0.296
TAGCTGGTGCCAGTTCTGCATG	-1.58

target: CNOT1; test: as above; details: shRNA

Sequence	sensor-assay potency score (higher = more potent)
TATTCTTCAAACAAGTTCCTTA	0.402
TTGAAATCCAGGATGGTCCAGT	0.513
TAGGTGAAGATCATACTGCTGC	0.544
TATCTCTTTACTAAAGTGCTGG	-0.169
TTTTGTGTCATATTTGACTGTG	0.162
TACAGTTAAATACTTCTCGTTC	-0.0593
TTCCTTTAGCTCTTCAACCTTT	-0.326
